Autofluor counter: flagged as autofluorescent in microsphere protease counterscreen | AID 624483 | fluorescence intensity (concentration not given with the values) | actives 3.1% (n = 360,000) | compound autofluorescence counterscreen, microsphere flow cytometry; active compounds read high; in the data active = fluorescence intensity above about 16000; inconclusive = no clear call, values can overlap the other calls
Mtb FBA inh: inhibitors of M. tuberculosis fructose-bisphosphate aldolase. P9WQA3. purified M. tuberculosis FBA, fluorescence read-out. inhibition, % at 1 µM. actives 2.3% (n = 360,000). AID 588726; in the data active = inhibition above about 27%;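 note: 0% = vehicle and 100% = reference inhibitor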
Target sequence (P9WQA3 whole entry, looked up): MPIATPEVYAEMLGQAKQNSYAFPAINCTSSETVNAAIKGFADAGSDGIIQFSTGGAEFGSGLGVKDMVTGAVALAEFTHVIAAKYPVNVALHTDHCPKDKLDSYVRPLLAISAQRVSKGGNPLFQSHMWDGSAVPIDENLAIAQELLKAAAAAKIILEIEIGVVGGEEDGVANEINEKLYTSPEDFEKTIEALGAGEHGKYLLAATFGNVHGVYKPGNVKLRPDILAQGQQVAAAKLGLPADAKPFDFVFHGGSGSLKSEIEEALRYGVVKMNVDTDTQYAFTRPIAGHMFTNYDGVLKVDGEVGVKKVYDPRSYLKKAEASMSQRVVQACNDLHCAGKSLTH
Anthrax LF prot: anthrax lethal factor protease inhibition; actives 0.12% (n = 360,000); inhibition, % at 10 µM; AID 588501; P15917; multiplex microsphere protease cleavage assay, LF; note: plate controls were buffer without enzyme for full effect and enzyme alone for no effect
BoNT A protease: BoNT A light chain protease inhibition | multiplex microsphere protease substrate cleavage, flow cytometry | inhibition, % at 10 µM | actives 0.17% (n = 360,000) | AID 588499; note: plate controls were buffer without enzyme for full effect and enzyme alone for no effect
BoNT-F LC inh: inhibitors of Botulinum neurotoxin F light chain protease | inhibition, % at 10 µM | actives 0.22% (n = 360,000) | Multiplex microsphere protease cleavage assay, flow cytometry; in the data active = inhibition above about 35%, passing the limit was not always enough; inconclusive = no clear call, values can overlap the other calls; note: plate controls were buffer without enzyme for full effect and enzyme alone for no effect
GDH-TPI inh: GDH-TPI coupled enzyme inhibition counter-screen; GDH-TPI coupled enzyme counterscreen, NADH absorbance; inhibition, % at 4.8 µM; actives 1.2% (n = 360,000); AID 588335; in the data active = inhibition above about 30%;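 note: 0% = DMSO wells and 100% = wells lacking the enzyme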
Active calls of the source: *; ? = inconclusive; . = no result given; + = active, no number. Rows were chosen to be rich in hits. Some 6.6% of all compounds tested hit in one or more screens of this group. Cut-off read from the data, not from the text of the source, unless noted: active = inhibition above about 30%; inconclusive = no clear call, values can overlap the other calls; inactive = below that.

SMILES	Autofluor counter	Mtb FBA inh	Anthrax LF prot	BoNT A protease	BoNT-F LC inh	GDH-TPI inh
COc1cccc(C(=O)NNC(=O)Cc2ccc([N+](=O)[O-])cc2)c1	2306	0	0	0	-9	13
COc1ccc(-c2[nH]c(-c3ccc(C(=O)O)cc3)nc2-c2ccccc2)cc1	9036	+	-19	0	6	11
COc1ccc(-c2cc3nc(C)cc(C)n3n2)cc1	20324*	17	0	0	-2	6
COc1ccc(S(=O)(=O)Cc2ccccc2)cc1N	23710*	5	0	-2	-5	6
Clc1ccccc1-c1nc(-c2ccccc2)n[nH]1	24108*	0	-1	-1	-1	5
COc1ccc2cc3[n+](cc2c1OC)CCc1cc2c(cc1-3)OCO2	6090	-2	-5	1	-1	35*
CC(C)N1CC2(CC(c3ccc(Cl)cc3Cl)=NO2)CN1C(=O)c1ccc(C(C)(C)C)cc1 (stereo not drawn)	3673	5	-1	0	6	3
COc1ccccc1/C=C/C=N/NC(=O)c1ccc(=O)n(C)c1	1962	2	2	0	0	51*
CCOC(=O)c1ccc(-c2ccc(/C=N/NC(=O)Cc3nnc(N)s3)o2)cc1	4203	21	-4	0	-2	40*
COc1ccc(OCC(=O)N2N=C(C(F)F)CC2(O)C(F)F)cc1 (stereo not drawn)	1981	1	2	1	-2	3
CCCCc1cc(=O)oc2cc(OCC(=O)N3CCC(C(N)=O)CC3)ccc12	5144	24	-4	0	-1	6
Nc1nc2c(ncn2[C@@H]2O[C@H](CNCc3cnc(N4CCOCC4)s3)[C@@H](O)[C@H]2O)c(=O)[nH]1	4658	2	-14	-1	-11	.
COC(=O)c1c(C)[nH]c(C(=O)COc2ccc3ccc(=O)oc3c2)c1C	4089	6	-1	-2	-6	15
CCOc1ccc(CCNc2nc3c(c(=O)n(C)c(=O)n3C)n2CC)cc1OCC	16756*	2	1	?	-2	11
COc1ccc(C(=O)Nc2nc3ccccc3c(=O)[nH]2)cc1	8102	1	0	-1	-5	15
CC1(C)Cc2c(c(=S)nc(-c3ccccc3)n2CCN2CCOCC2)CO1	11078	2	-4	-1	-9	51*
O=C(c1sc2ccccc2c1Cl)N(Cc1ccccc1Cl)C1CCS(=O)(=O)C1 (stereo not drawn)	22430*	7	0	0	2	3
N#C/C(=N\Nc1ccccc1)C(N)=S	?	-7	3	4	?	31*
CCOC(=O)Cn1c(-c2cccnc2Cl)nc2cc(Cl)c(Cl)cc21	20399*	4	2	?	-2	-5
Cn1c(=O)c(=O)n(C)c2cc(N3CCOCC3)c(NS(=O)(=O)c3ccc(Br)cc3)cc21	5076	0	0	2	2	15
O=C1CS/C(=N/N=C/c2c[nH]c3ccccc23)N1	6823	1	4	-1	-7	35*
C#CCOc1c(/C=C\c2nc(O)c([N+](=O)[O-])c(=O)[nH]2)cc(Br)cc1OC	3138	-4	-14	1	?	49*
COc1ccc(C(=O)NC(=S)Nc2ccc([N+](=O)[O-])cc2C)cc1OC	9582	-1	-4	0	-7	10
O=[N+]([O-])c1cnn(-c2nc(-c3ccccc3)cc(C(F)(F)F)n2)c1	3270	1	-6	0	6	13
Cn1c(SCC(=O)N2CCc3ccccc3C2)nnc1-c1ccncc1	9365	0	2	1	3	12
SMILES	Autofluor counter	Mtb FBA inh	Anthrax LF prot	BoNT A protease	BoNT-F LC inh	GDH-TPI inh
CC(=O)c1ccc(N2CCN(C(=O)CCS(=O)(=O)c3ccc4c(c3)NC(=O)CS4)CC2)cc1	5795	1	-1	-1	2	23
COc1ccc(/C=N/Nc2nc(-c3ccc(C)cc3)c(NC(C)=O)s2)cc1OC	4131	6	36*	3	?	1
CCOc1ccc(CC(=O)Nc2sc(Cc3ccccc3)c(C)c2C(N)=O)cc1OCC	23316*	0	3	2	3	9
NC(=O)c1snnc1-c1ccccc1	.	-6	.	.	.	6
Cc1ccnc(NS(=O)(=O)c2ccc(N=Cc3c(O)n(C)c(=O)n(C)c3=O)cc2)n1	2533	-6	-3	0	-2	11
S=C(Nc1cccc(Cl)c1)N1CCN(Cc2ccccc2)CC1	2426	-3	0	0	-4	-5
O=S(=O)(CCc1ccncc1)C1Cc2cccc3cccc1c23 (stereo not drawn)	4032	6	-8	-2	?	-9
Cc1cc2c(c(=O)n1CCCn1ccnc1)C(c1ccco1)C(C#N)=C(N)O2 (stereo not drawn)	22337*	21	0	1	0	16
CS(=O)(=O)N(Cc1ccc(Cl)cc1)c1ccc(C(=O)NCCC2=CCCCC2)cc1	11686	1	-5	-1	-16	10
Cc1ccc(Cl)cc1N1CCN(C(=O)Cn2ncn3cccc3c2=O)CC1	6317	0	-6	0	2	0
NC(=O)c1sc2nnc(-c3ccccc3)c(-c3ccccc3)c2c1N	17320*	-4	-44	-56	?	5
Cc1nc(NS(=O)(=O)c2ccccc2)sc1C(=O)N/N=C/c1ccccc1	4147	4	-6	0	5	47*
CNC(=O)CCCc1nc(-c2ccccc2Cl)no1	17469*	0	-5	-6	-10	4
Cc1nc2c(C(=O)N3CCN(c4ccccn4)CC3)cnn2c(C)c1Cc1cccc(Cl)c1	15278	3	-9	2	2	1
CC(=O)c1cccc(NC(=O)c2cc(C(C)C)on2)c1	5513	-1	-6	0	-3	-5
CC(=O)OC1COC(n2c(O)c(N=NC(N)=S)c3ccccc32)C(OC(C)=O)C1OC(C)=O (stereo not drawn)	4198	-9	-11	2	?	17
O=C(N/N=C/c1ccc(Br)o1)c1cccnc1	2455	1	1	-1	-3	16
Cc1cc(C)c2oc(=O)cc(CN3CCCCC3)c2c1	3279	5	4	-2	-21	17
COc1ccc(NC(=O)c2cc(C3CCCCN3C(=O)CCCc3ccccc3)on2)c(C)c1 (stereo not drawn)	3368	-1	-8	-1	-7	9
CC(=NCCCO)c1c(O)[nH]c(=O)[nH]c1=O	6289	3	3	0	5	-2
COc1ccc(C2C(C#N)=C(N)N(N(C)C)C3=C2C(=O)CCC3)cc1 (stereo not drawn)	3857	2	-2	4	57*	8
O=C(COC(=O)c1ccc2ccccc2c1)Nc1ncc(C(F)(F)F)cc1Cl	2161	8	-3	0	-4	5
COc1ccc(C(=O)N(CN2CCCC2=O)c2cc(C)on2)cc1OC	21141*	2	2	4	6	15
